SMN2 splice up: enhancers of SMN2 splice variant expression | HEK293 SMN2-luciferase splicing reporter, luminescence, 30-36 h | AID 1458 | actives 2.8% (n = 210,000) | Potency, µM (highest dose often 46.1 µM), most hits filed as activators; further: nearly all actives have a fitted effect of over 55% in size
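HEK293 cells carry an SMN2 […]–luciferase reporter in which exon 7 inclusion puts luciferase in frame. Cells were plated 10-12 h before compound addition, then incubated 30-36 h at 37C. ONE-Glo luminescence was read; sodium butyrate at 4.5 mM final served as control.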
Rab9 prom act: Rab9 promoter activation; Huh7 Rab9 promoter-luciferase reporter, luminescence, 24 h; Potency, µM (titrated, usually from 9.22 µM), most hits filed as activators; actives 2.8% (n = 320,000); further: nearly all actives have a fitted effect of over 60% in size
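Huh7 reporter line, Rab9 promoter upstream of luciferase. Compound exposure 24 h at 37 °C in reduced-serum medium with 10% FBS. Read-out: luminescence.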
FLuc counter: inhibits or activates purified firefly luciferase, miR-21 counter-screen; Potency, µM (doses to about 57.5 µM), usual class: inhibitors; P08659; AID 588342; actives 6.9% (n = 360,000); purified FLuc, Km substrates, luminescence inhibition; further: nearly all actives have a fitted effect of over 55% in size
Target sequence (P08659 whole entry, looked up): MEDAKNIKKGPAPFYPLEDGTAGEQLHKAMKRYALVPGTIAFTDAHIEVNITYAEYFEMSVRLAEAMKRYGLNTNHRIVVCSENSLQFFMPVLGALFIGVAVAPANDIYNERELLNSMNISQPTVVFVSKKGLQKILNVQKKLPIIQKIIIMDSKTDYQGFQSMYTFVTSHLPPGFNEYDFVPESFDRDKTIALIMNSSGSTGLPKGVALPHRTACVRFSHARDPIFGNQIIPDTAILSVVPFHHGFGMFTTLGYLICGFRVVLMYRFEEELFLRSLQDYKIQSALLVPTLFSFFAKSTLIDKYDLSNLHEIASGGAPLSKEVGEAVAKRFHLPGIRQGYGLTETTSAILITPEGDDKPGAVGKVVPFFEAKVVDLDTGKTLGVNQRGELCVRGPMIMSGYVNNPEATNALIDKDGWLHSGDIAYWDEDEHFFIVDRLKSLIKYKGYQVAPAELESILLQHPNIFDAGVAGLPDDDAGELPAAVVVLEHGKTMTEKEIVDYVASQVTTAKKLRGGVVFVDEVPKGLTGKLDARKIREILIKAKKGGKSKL
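Biochemical qHTS of compounds, final roughly 60 µM downward over six points, against 10 nM purified firefly luciferase using Km concentrations of substrates (10 uM D-luciferin, 10 uM ATP) in Tris acetate pH 7.5 buffer; luminescence output.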
ELG1 genotoxic: inducers of genotoxicity in HEK293T ELG1-luciferase cells | Potency, µM (top dose mostly 46 µM), usual class: activators | HEK293T ELG1-luciferase reporter, luminescence, 16 h | AID 504466 | actives 1.3% (n = 330,000); further: nearly all actives have a fitted effect of over 60% in size
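Cells (2,000/well) expressing the ELG1-luciferase fusion are dosed by pin tool and kept 16 hr at 37 °C, 5% CO2. Signal comes from ONE-Glo luciferase reagent after 30 min at room temperature.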
NPC1 promoter act: activates the NPC1 promoter. Huh7 NPC1 promoter luciferase reporter, 24 h. Potency, µM (doses to about 9.22 µM), actives largely listed as activators. actives 2.4% (n = 320,000); further: nearly all actives have a fitted effect of over 60% in size
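Compounds in DMSO were transferred onto Huh7 NPC1-luciferase reporter cells pre-incubated 2 h; after 24 h at 37 °C, Amplite reagent was dispensed and luminescence recorded 10 min later.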
Numbers stand for hits; – = inactive; ? = inconclusive; · = no result shown. Sampled rows, rich in hits. Any-hit rate of the full collection: about 7.5%. The call rests on the fitted dose curve; in most records, active means well fitted curve in the direction sought with a large enough effect; inconclusive means small, poorly fitted or top-dose-only effect, or another doubt; inactive means no such curve, though single readings can be large; an effect the other way counts as inactive or inconclusive.

SMILES	SMN2 splice up	Rab9 prom act	FLuc counter	ELG1 genotoxic	NPC1 promoter act
CCN(CC(=O)Nc1ccc2c(c1)OCCO2)C(=O)/C=C/c1ccc(F)cc1	–	–	17µM	?	–
CC(C)OCC1CO1 (configuration not stated)	–	–	–	–	–
N#Cc1c2c(c(NCCCN3CCOCC3)n3c1nc1ccccc13)CCC2	–	–	–	–	–
Cc1oc2cc3oc(=O)c(CC(=O)N[C@H](C(=O)N[C@@H](C(=O)O)c4ccccc4)C(C)C)c(C)c3cc2c1C	·	–	?	–	–
Cc1ccccc1-c1nnn(CC(=O)N2CCN(C(=O)c3ccco3)CC2)n1	·	–	–	–	–
Cc1cccc(Cl)c1NNC(=O)Nc1c([N+](=O)[O-])c(C)nn1C	·	–	–	–	–
CCNc1nc(NC(C)C)nc(N(C#N)CCOc2ccccc2)n1	–	–	–	–	–
Cc1ccc2nc(-c3ccc(NC(=O)COCC(=O)O)cc3)sc2c1	·	?	1.2µM	?	?
COc1ccc(-c2nn(-c3ccccc3)cc2/C=N/Nc2ccc(Cl)c(C(=O)O)c2)cc1OC	·	–	13.5µM	–	–
CC(C)(C)c1ccc(NC(=O)Nc2ccc(OCC(=O)N3CCOCC3)cc2)cc1	16µM	2.2µM	0.48µM	?	3.2µM
CC(=O)c1ccc(OCc2cc(C(=O)N3CCCCCCC3)no2)cc1	·	–	?	–	–
COC(=O)/C(C#N)=C/c1ccc(N2CCOCC2)c([N+](=O)[O-])c1	·	–	–	–	–
O=C(O)c1cc(N2CCOCC2)nc2ccccc12	·	–	–	–	–
CC1c2[nH]c3ccccc3c2CCN1C(=O)Nc1ccccc1 (configuration not stated)	–	–	–	–	–
O=S(=O)(Nc1ccc(F)cc1)N1CCCCCC1	–	–	–	–	–
O=C(NCCCc1ccccc1)C(=O)NCC1OCCN1S(=O)(=O)c1ccc(F)cc1 (configuration not stated)	·	–	–	?	–
Fc1ccc(-c2nnc(Cc3ccc(Cl)cc3)o2)cc1	·	–	17µM	?	?
CC(C)(C)c1ccc(/C=N/N2C(=O)CSC2=S)cc1	·	–	17µM	–	–
CSc1nc(C)c(CCOC(=O)c2cccc(Cl)c2)c(=O)[nH]1	–	–	–	–	–
CCCCNC(=O)C1CC(c2cccc(F)c2)=NO1 (configuration not stated)	·	?	15.1µM	?	?
O=C(NCc1ccco1)c1cc2ccccc2c(=O)o1	·	–	15µM	–	–
O=C(c1ccc(F)cc1)c1cnc(Nc2ccccc2)s1	·	1.3µM	0.6µM	?	2µM
COc1ccc(-n2nc(C(=O)NCC(=O)N3CCN(c4ccccc4)CC3)c3ccccc3c2=O)c(OC)c1	·	?	0.54µM	–	?
NS(=O)(=O)c1ccc(S(=O)(=O)NCCc2ccccc2)cc1	–	–	–	–	–
O=c1c(Br)c(N2CCCC2)cnn1-c1ccccc1	11.2µM	2µM	21.3µM	?	3.98µM
SMILES	SMN2 splice up	Rab9 prom act	FLuc counter	ELG1 genotoxic	NPC1 promoter act
Cc1ccc2c(c1)c1nnc(SCC(=O)N3CCCc4ccccc43)nc1n2CC(=O)O	·	3.55µM	6.75µM	?	3.55µM
O=C(Nc1ccccc1)Nc1cc(Cl)cc(Cl)c1	–	?	27µM	–	–
Clc1ccc(OCc2cn3cccnc3n2)c2ncccc12	11µM	?	?	16µM	?
CSc1cccc(NC(=O)Nc2ccccc2)c1	?	–	13µM	?	–
COc1ccccc1CCNC(=O)Cc1c(C)c2ccc(O)cc2oc1=O	–	·	–	·	·
Cc1nn(C)cc1C(C)NC(=O)c1cc(COc2ccc(F)c(F)c2)on1 (configuration not stated)	·	–	–	–	–
CCOC(=O)c1c(C)oc2c1c1c(c3ccccc32)OCN(CCCC(=O)O)C1	·	?	19µM	?	?
Cc1ccc(C(=O)Nc2cccc(O)c2)cc1S(=O)(=O)N1CCCCCC1	–	?	15.1µM	–	–
Cc1cc(C)nc(NC(=O)c2ccc(Cl)c(Cl)c2)n1	–	–	–	–	–
CC(OC(=O)Cn1[nH]c(=O)c2ccccc2c1=O)C(=O)c1ccccc1 (configuration not stated)	·	–	–	–	–
Cc1cccc(C(=O)O/N=C(/c2ccccc2)c2ccncc2)c1	–	–	?	–	–
CC1Cc2ccccc2N1S(=O)(=O)c1cccc(C(=O)Nc2cccnc2)c1 (configuration not stated)	·	?	–	–	–
CC(=O)c1ccc(OCc2cc(C(=O)N3CCC(Oc4ccccc4C)CC3)no2)cc1	·	?	19µM	–	?
CC(=O)N1CCN(c2ccc(NC(=O)c3ccc4c(c3)OCCO4)cc2Cl)CC1	·	–	6µM	–	–
CC(=O)Cn1cnc2c(cnn2-c2ccc(C)c(C)c2)c1=O	·	1.6µM	24µM	?	3.2µM
CCCc1ccc(-c2cc(C(=O)NCCc3ccc(S(N)(=O)=O)cc3)c3ccccc3n2)cc1	?	2.82µM	0.675µM	–	?
CCSc1nnc(NC(=O)C2CCN(S(=O)(=O)c3cc(C(F)(F)F)ccc3Cl)CC2)s1	–	–	–	–	–
COc1ccc(-c2noc(-c3ccc(N4CCN(C)CC4)c([N+](=O)[O-])c3)n2)cc1OC	·	·	–	·	·
Cc1ccc2nc(-c3ccc(Cl)c(NC(=O)c4ccc(Br)o4)c3)oc2c1	–	·	?	·	·
COc1cc(/C=C/C(=O)c2ccc(C)c([N+](=O)[O-])c2)cc(OC)c1O	–	–	–	–	–
CCc1ccccc1-n1nnc(-c2nc(-c3ccccc3F)no2)c1C	·	·	1.2µM	·	·
Cc1cccc(C)c1OCc1cc(C(=O)N2CCC(c3ccncc3)CC2)no1	·	–	13µM	–	–
CCOC(=O)c1c(C)nc2c3ccccc3ccn12	13µM	2.2µM	3.8µM	4.1µM	–
CCOc1ccc(-n2nc3ccc(NC(=O)COc4ccccc4)cc3n2)cc1	–	·	–	·	·
O=C(Nc1cc(C(F)(F)F)ccc1N1CCOCC1)c1ccc[n+]([O-])c1	–	–	–	–	–
SMILES	SMN2 splice up	Rab9 prom act	FLuc counter	ELG1 genotoxic	NPC1 promoter act
Fc1c(F)c(F)c(N=Cc2ccc3ncccc3c2)c(F)c1F	–	–	6.7µM	–	–
COc1cccc(-c2nnc(N(C)C(=O)C3CCOC3)s2)c1 (configuration not stated)	–	?	?	–	–
Cc1ccc(NC(=O)c2c(Cl)nc3ccccn23)cc1	13µM	?	11µM	?	–
Cc1cc(C(=O)NCc2cccs2)n(-c2ccccc2)n1	–	–	–	–	–
Cc1ccc(NC(=O)c2cc(F)c(F)cc2Cl)nc1	·	0.89µM	8.5µM	?	1.8µM
CCCc1nnc(NC(=O)CCC(=O)Nc2ccc(Cl)cc2)s1	·	–	–	?	–
CC1C(=O)NN=C1C(=O)N/N=C\c1ccc(O)cc1O (configuration not stated)	–	–	17µM	–	–
O=C(OCc1nc2ccccc2s1)c1cc2ccccc2oc1=O	–	–	19µM	?	–
CC(=O)c1ccc(OCc2cc(C(=O)NC(C)Cc3ccccn3)no2)cc1 (configuration not stated)	·	–	–	–	–
N/C(=N\OC(=O)COc1ccc(Cl)cc1Cl)c1ccccn1	·	0.71µM	0.76µM	1.2µM	0.79µM
O=C(CSc1nnc(-c2ccccn2)o1)Nc1ccc(F)cc1	·	?	–	?	2µM

Screening results as filed in PubChem BioAssay.
